Screening results deposited in PubChem BioAssay by National Center for Advancing Translational Sciences (NCATS).
In the library only some 2.4% were active in any assay of this set; here they are far more common.
Rango release inh – inhibitors of RanGTP-induced Rango-importin beta complex dissociation; O95149+P62826; Biochemical FRET Rango-importin beta, RanGTP-induced dissociation; Potency, µM (highest dose often 46.1 µM), inactives show at the top dose activity change, negative = inhibition; actives 0.071% (n = 340,000); AID 540253; calls by dose curve; also: % of control where 0% means no effect; nearly all actives have a fitted effect of over 45% in size
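Rango FRET biosensor (snurportin-1 IBB flanked by N-terminal EYFP and C-terminal CFP10) at 0.1 uM, with 0.25 uM importin beta in PBS, 1mM DTT, 0.02% Tween-20, 0.1% BSA. 0.6 uM Ran, 2mM GTP and 0.2 uM RCC1 were then added for 45 min at room temperature. Inhibition read as loss of FRET rise.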
PGK inhibitor – T. brucei PGK inhibition | Potency, µM (doses to about 57.5 µM), inactives show at the top dose activity change, negative = inhibition, most hits filed as inhibitors | AID 602233 | PGK/GAPDH coupled, Kinase-Glo luminescence, 60 min | actives 0.043% (n = 380,000); also: % is scaled to controls: 0 for no effect and ±100 for the full control effect; nearly all actives have a fitted effect of over 60% in size
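Recombinant glycosomal PGK reaction used 1,3-bisphosphoglycerate generated in-well by GAPDH (100nM final) in 100mM TEA pH 7.6, 5mM MgCl2, 0.01% Tween-20. After 60 minutes at room temperature, ATP was read by Kinase-Glo Plus luminescence end-point.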
Rango-impB inh – prevents formation of the Rango-importin beta complex | Q14974 | Rango CFP/YFP FRET sensor + importin beta, 45 min | Potency, µM (titrated, usually from 92.2 µM), for inactives: top-dose inhibition of complex formation | actives 0.031% (n = 340,000) | AID 540263; calls by dose curve;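 also: 0% = DMSO wells and 100% = buffer wells lacking importin beta; nearly all actives have a fitted effect of over 15% in size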
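FRET biosensor Rango (snurportin 1 IBB between N-terminal EYFP and C-terminal Cerulean), 50 nM in PBS/1 mM DTT/0.02% Tween-20/0.1% BSA, preincubated 5 min RT with compound; 0.125 microM importin beta added, 45 min RT, CFP/YFP FRET ratio read.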
PKM2 act – increases activity of human pyruvate kinase M2; actives 0.34% (n = 260,000); Potency, µM (top dose mostly 57.5 µM), for the others: at the highest dose activation, actives largely listed as activators; purified PKM2, Kinase-Glo ATP luminescence, activation; response scale: 0% is enzyme alone, no compound; P14618; AID 1631; also: % is scaled to controls: 0 for no effect and ±100 for the full control effect; nearly all actives have a fitted effect of over 55% in size
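Purified hPK-M2 (>95% pure) converted ADP (0.1 mM final) to ATP with 0.5 mM PEP in 50 mM imidazole pH7.2, KCl, MgCl2, Tween 20, BSA; 1 h at room temperature. ATP detected by Kinase-Glo luminescence.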
Tb PFK inh – blocks T. brucei phosphofructokinase. O15648. T. brucei PFK, ADP-Glo luminescence. Potency, µM (titrated, usually from 57.5 µM), without a hit: at the highest dose activity, negative = inhibition, usual class: inhibitors. actives 0.17% (n = 330,000);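 also: 0% = uninhibited 1x PFK enzyme wells and -100% = no-enzyme wells; nearly all actives have a fitted effect of over 60% in size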
Target sequence (O15648 whole entry, looked up): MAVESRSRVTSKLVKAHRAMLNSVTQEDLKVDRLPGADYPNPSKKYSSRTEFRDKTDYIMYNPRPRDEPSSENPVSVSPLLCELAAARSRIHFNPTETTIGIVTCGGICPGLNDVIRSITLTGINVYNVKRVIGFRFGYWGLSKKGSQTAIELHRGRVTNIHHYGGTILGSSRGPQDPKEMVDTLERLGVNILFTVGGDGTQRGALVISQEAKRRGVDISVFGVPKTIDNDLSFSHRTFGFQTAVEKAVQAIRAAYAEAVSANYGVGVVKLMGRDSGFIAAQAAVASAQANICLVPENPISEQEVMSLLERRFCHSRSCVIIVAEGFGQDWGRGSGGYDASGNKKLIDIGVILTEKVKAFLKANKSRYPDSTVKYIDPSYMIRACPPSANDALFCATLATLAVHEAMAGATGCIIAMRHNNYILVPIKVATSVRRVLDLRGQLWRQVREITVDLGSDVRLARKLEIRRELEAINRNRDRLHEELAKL
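ADP-Glo luminescence quantified ADP after 45 min at room temperature, with 1.25 nM T. brucei PFK, 0.1 mM ATP and 0.5 mM fructose-6-phosphate in pH 8.0 TEA buffer. qHTS titrations up to 57 µM; curves classified by quality.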
ELG1 repair inh – blocks ELG1-dependent DNA repair in HEK293T cells | HEK293T ELG1-luciferase reporter, luminescence, 16 h; DNA damage induced by 5-fluorouridine | AID 504467 | actives 2.3% (n = 330,000) | Potency, µM (highest dose often 46.1 µM), for inactives: at the top dose activity change, negative = inhibition, most hits filed as inhibitors; also: % is scaled to controls: 0 for no effect and ±100 for the full control effect; nearly all actives have a fitted effect of over 55% in size
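HEK293T cells expressing luciferase-tagged ELG1 (2,000/well) received 5-Fluorouridine plus compound or DMSO for 16 hr at 37 °C. Luciferase was read by ONE-Glo luminescence after 30 min at room temperature.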
Numbers without * were called inactive; i = inactive; u = inconclusive; x = no result shown; [ ] = another dose, or the depositor's remark. Unless noted, calls follow the shape of the dose curve; as a rule, active = well fitted curve in the direction sought with a large enough effect; inconclusive = small, poorly fitted or top-dose-only effect, or another doubt; inactive = no such curve, though single readings can be large; an effect the other way counts as inactive or inconclusive. Potency is read from the fitted curve at half-maximal effect.

SMILES	Rango release inh	PGK inhibitor	Rango-impB inh	PKM2 act	Tb PFK inh	ELG1 repair inh
COc1cccc(NC(=O)CSc2nc3c([nH]c4ccccc43)c(=O)n2-c2ccccc2)c1	x	-2.5%	x	x	x	x
Cc1nc(N2CCN(Cc3ccccc3)CC2)c(C#N)c2c1COC(C)(C)C2	-9.0%	i	0.0%	-15.2%	5.5%	7.31µM*
CCOC(=O)c1c(C)nc2sc3c(c2c1-c1ccc(OC)cc1)NC(c1ccccc1)NC3=O (stereo not given)	u	-2.0%	u	-0.6%	0.1%	16.4µM*
COc1cc2c(OC(C)=O)c3c(c(-c4ccc5c(c4)OCO5)c2cc1OC)C(=O)OC3	16.4µM*	-11.1%	u	0.5%	0.0%	-16.1%
CCOC(=O)c1ccc(N2CCN(C(=O)c3ccccc3)CC2)c(NC(=O)c2ccco2)c1	19.8%	-3.7%	u	-2.9%	3.1%	u
O=C(C[C@H]1C/C=C\CC[C@H](Cc2ccc(F)cc2)C(=O)O[C@H](c2ccccc2)CNC1=O)N[C@H](CO)Cc1ccccc1	-18.9%	-2.4%	-2.4%	x	1.4%	10.3µM*
Cc1ccc(S(=O)(=O)N2CCN(C(=O)C(C)Cn3nc(C)c(C)c3C)CC2)cc1C (stereo not given)	-0.6%	-2.3%	-0.2%	2.2%	-2.8%	0.2%
COc1ccc(C(=O)Nc2cccc3cccnc23)cc1OC	-2.0%	-5.3%	1.3%	0.4%	2.5%	u
COc1cc(C(=O)N2CCc3c([nH]c4ccccc34)C2c2ccc(F)cc2)cc(OC)c1OC (stereo not given)	x	-8.6%	x	x	x	x
Cc1cccc2cc(CN(CCN3CCCC3)C(=O)NC3CCCCC3)c(=O)[nH]c12	-7.0%	-1.8%	0.1%	0.2%	-2.1%	-17.6%
Cc1ccc2[nH]c3c(c2c1)CCCC3NC(=O)CCl (stereo not given)	1.6%	-5.3%	0.7%	5.4%	0.0%	17.8µM*
Cc1ccc(C(=O)N(CCC2=CCCCC2)c2c(N)n(Cc3ccccc3)c(=O)[nH]c2=O)o1	-13.2%	4.6%	-2.8%	x	0.4%	9.2µM*
CCN(CC)S(=O)(=O)c1cccc(NC(=O)CSc2nc3ccccc3[nH]2)c1	0.8%	-1.8%	1.6%	-16.9%	-6.1%	23.1µM*
Cc1ccc([C@H]2C[C@@H](O)[C@H](n3cc(-c4ccc(F)cc4)nn3)CN2C(=O)C2CCCCC2)cc1	x	-0.2%	x	x	x	x
CCc1ccc2occ(CC(=O)Nc3sc4c(c3C(=O)NCCOC)CCCC4)c2c1	x	-4.6%	x	x	x	x
CC1=Nc2ccccc2N=C(NC(=O)CSC(=S)N2CCCCC2)C1c1ccccc1 (stereo not given)	16.5%	-0.6%	2.0%	1.7%	-0.3%	20.6µM*
COc1ccc(OC)c(NC(=O)c2cnc(N3CCCCC3)c3ccccc23)c1	x	-9.6%	x	x	x	x
CCOC(=O)c1cccc(NC(=O)Cn2ncc3c4ccccc4n(Cc4ccccc4)c3c2=O)c1	x	i	x	x	x	x
O=C(COC(=O)c1ccc(NS(=O)(=O)c2cccs2)cc1O)NCc1ccccc1	11.3%	i	-6.0%	22.4µM*	-9.4%	-5.6%
CCOc1ccc(CCNc2nc3ccccc3n3cnnc23)cc1OCC	1.4%	i	-3.3%	8.4%	1.2%	20.6µM*
O=C(N/N=C/c1coc2ccc(Cl)cc2c1=O)c1ccc(O)cc1	-6.0%	-6.0%	0.3%	3.2%	0.2%	u
Cc1ccc(S(=O)(=O)N2CCN(C(=O)CCn3nc(C)c(C)c3C)CC2)cc1C	20.6%	12.9%	0.8%	7.94µM*	0.1%	1.0%
Brc1ccc(-c2ccc(/C=N/Nc3nc(N4CCOCC4)nc(N4CCOCC4)n3)o2)cc1	3.7%	-1.6%	-3.2%	-3.9%	0.2%	5.8µM*
CCOC(=O)c1c(NC(=S)N2CCN(C)CC2)sc2c1CCN(C(=O)OCC)C2	36.0%	9.8%	-2.6%	0.8%	0.3%	16.4µM*
O=C(Nc1cc([N+](=O)[O-])ccc1N1CCOCC1)c1cccs1	u	-2.1%	0.9%	1.9%	-7.7%	-2.3%
SMILES	Rango release inh	PGK inhibitor	Rango-impB inh	PKM2 act	Tb PFK inh	ELG1 repair inh
CCOC(=O)c1ccc(NC(=O)c2cccc(S(=O)(=O)N3CCOCC3)c2)cc1	u	-1.0%	0.3%	1.4%	-2.5%	23.1µM*
N#Cc1c(NC(=O)c2ccccc2Cl)n(Cc2ccccc2)c2nc3ccccc3nc12	u	-6.0%	u	13.1%	3.3%	20.6µM*
CCC(C)c1c(NS(=O)(=O)c2ccc(C)cc2)o[nH]c1=O (stereo not given)	-9.8%	7.2%	0.1%	x	x	x
O=C(c1ccc(NS(=O)(=O)c2cccc3cccnc23)cc1)N1CCCCC1	10.2%	0.9%	0.0%	15.8µM*	0.9%	-24.0%
O=c1[nH]c2cc3c(cc2cc1CN(Cc1cccnc1)C(=S)NCc1ccco1)OCO3	4.9%	i	u	4.0%	-26.1%	11.6µM*
CCCCOc1ccc(CN=C(N)N)cc1Cl	-12.2%	-1.7%	-1.9%	-2.2%	-0.6%	u
Cc1ccc(NC(=O)CN(C)C(=O)c2cc(-c3ccco3)nc3ccccc23)cc1	0.3%	u	u	x	u	13µM*
O=C(COC(=O)c1c2c(nc3ccccc13)/C(=C/c1cccc([N+](=O)[O-])c1)CCC2)NC1CCS(=O)(=O)C1 (stereo not given)	-13.6%	-7.2%	1.2%	-6.3%	7.8%	7.31µM*
Cc1ccc(C(c2cc(Cl)c3cccnc3c2O)N2CCN(C)CC2)cc1 (stereo not given)	1.3%	i	3.4%	24.8%	-13.0%	16.4µM*
COc1ccc(-c2cc(C(=O)N/N=C/c3cc(OC)c(OC)cc3OC)c3ccccc3n2)cc1	-17.7%	-1.2%	u	x	x	x
COc1ccc2nc3c(cc2c1)Cc1ccccc1-3	x	x	x	-76.5%	x	x
c1ccc(-c2nnc(SCc3nc4ccccc4[nH]3)n2Cc2ccco2)cc1	-13.8%	-3.7%	-0.4%	-0.8%	-12.3%	20.6µM*
CCN(CC)S(=O)(=O)c1ccc(=O)n(CC(=O)N2CCCc3cc(C)ccc32)c1	-5.2%	5.0%	0.0%	x	-3.3%	u
CN(C)S(=O)(=O)c1cccc(NC(=O)CSc2nc3ccccc3[nH]2)c1	-7.2%	-8.7%	-7.6%	8.0%	5.3%	13µM*
O=C(c1c(F)cccc1F)N1CCN(CCOc2ccccc2)CC1	1.2%	i	0.2%	x	-3.4%	20.6µM*
O=C(C1=C[C@@H](c2ccccc2)C[C@@H](OCc2ccc(CO)cc2)O1)N1CCN(Cc2ccc3c(c2)OCO3)CC1	0.3%	-4.1%	-3.3%	2.3%	0.9%	14.6µM*
COc1ccc(-c2cc(C)no2)cc1S(=O)(=O)NCc1cccs1	x	-7.4%	x	x	x	x
C/C=C(\C)C(=O)OC1CC(C)(C)C[C@H]2C3=CC[C@@H]4[C@@]5(C)CCC(O[C@@H]6O[C@@H](C(=O)O)[C@@H](O)C(O[C@@H]7OC[C@H](O)[C@@H](O)[C@@H]7O[C@@H]7OC(CO)C(O)[C@@H](O)[C@@H]7O)C6O[C@@H]6OC(CO)C(O)C(O)C6O)[C@@](C)(CO)[C@@H]5CC[C@]4(C)[C@]3(C)CC(O)[C@@]12CO (stereo not given in full)	-13.8%	3.7%	-3.5%	x	u	-2.5%
